From article PMC5700166

Tests used:
[1] = target: T1, GST-Nv-NF-kB (Ser allele) (Nematostella vectensis, UniProt A7UNT2 2-411); assay: protein-binding microarray (PBM); PBM: ~300 nM protein, 6 mM HEPES pH 7.8, 80 mM KCl, 0.5 mM EDTA, 0.5 mM EGTA, 6% glycerol, 35 ng/ul poly-dIdC, 1% milk, 1 h, room temperature; Ap Aiptasia and Nv Nematostella (sea anemones) / Co Capsaspora / Aq Amphimedon (sponge) / Dm Drosophila / Hu human; RHD is the Rel homology domain; high values mean tight binding; details: dsDNA, one strand shown
T1 sequence: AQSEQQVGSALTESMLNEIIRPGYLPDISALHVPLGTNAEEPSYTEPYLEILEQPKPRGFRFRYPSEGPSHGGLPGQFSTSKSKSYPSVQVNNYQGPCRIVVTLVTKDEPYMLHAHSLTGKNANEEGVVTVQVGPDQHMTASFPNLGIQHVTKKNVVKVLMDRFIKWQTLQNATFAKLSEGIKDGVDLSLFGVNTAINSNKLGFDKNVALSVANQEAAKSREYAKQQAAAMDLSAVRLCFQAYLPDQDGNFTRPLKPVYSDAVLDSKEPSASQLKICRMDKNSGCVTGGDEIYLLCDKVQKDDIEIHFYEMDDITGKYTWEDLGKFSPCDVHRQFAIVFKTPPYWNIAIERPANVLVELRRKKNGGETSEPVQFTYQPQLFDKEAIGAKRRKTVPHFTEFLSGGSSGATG

[2] = target: GST-Hu-p50 (Homo sapiens, UniProt P19838 7-356); assay: as above; details: dsDNA, one strand shown
Chain of GST-Hu-p50 (P19838 7-356): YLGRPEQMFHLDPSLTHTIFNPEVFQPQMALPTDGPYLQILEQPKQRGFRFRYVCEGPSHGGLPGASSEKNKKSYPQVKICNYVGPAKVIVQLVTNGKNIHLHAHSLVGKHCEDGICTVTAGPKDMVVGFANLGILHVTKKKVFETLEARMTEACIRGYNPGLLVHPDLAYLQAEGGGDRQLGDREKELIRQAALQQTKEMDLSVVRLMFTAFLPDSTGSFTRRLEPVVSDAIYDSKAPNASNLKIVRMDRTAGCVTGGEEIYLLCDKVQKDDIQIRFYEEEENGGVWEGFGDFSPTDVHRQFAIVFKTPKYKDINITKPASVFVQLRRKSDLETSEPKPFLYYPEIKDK

Sequence | binding signal [1] [z-score] | binding signal [2] [z-score]
CCGATTAACATCAAGTATTTCCCTGATGTTAATCGGGTCTTGATTCGCTTGACGCTGCTG | 5.24 | 3.64
CCGATTAACATCACCGGAATTCCTGATGTTAATCGGGTCTTGATTCGCTTGACGCTGCTG | 1.56 | 2.71
CCGATTAACATCAACTAATTCCCTGATGTTAATCGGGTCTTGATTCGCTTGACGCTGCTG | 4.35 | 2.11
CCGATTAACATCAGGAACCCCCATGATGTTAATCGGGTCTTGATTCGCTTGACGCTGCTG | 4.62 | 5.23
CCGATTAACATCACATGTTCCCCTGATGTTAATCGGGTCTTGATTCGCTTGACGCTGCTG | 6.15 | 3.07
CCGATTAACATCAAAATCTTCCCTGATGTTAATCGGGTCTTGATTCGCTTGACGCTGCTG | 6.32 | 3.8
CCGATTAACATCAGGGGGGGTTATGATGTTAATCGGGTCTTGATTCGCTTGACGCTGCTG | 4.34 | 4.91
CCGATTAACATCAAATCATCCCCTGATGTTAATCGGGTCTTGATTCGCTTGACGCTGCTG | 6.16 | 4.63
CCGATTAACATCAAGAAATTACCTGATGTTAATCGGGTCTTGATTCGCTTGACGCTGCTG | 5.68 | 3.38
CCGATTAACATCACCCGGGAAAATGATGTTAATCGGGTCTTGATTCGCTTGACGCTGCTG | 4.34 | 3.07
CCGATTAACATCAGGGCTTTACCTGATGTTAATCGGGTCTTGATTCGCTTGACGCTGCTG | 1.71 | 2.02
CCGATTAACATCAGGCAAGTCCCTGATGTTAATCGGGTCTTGATTCGCTTGACGCTGCTG | 3.07 | 3.44
CCGATTAACATCATTATGGGAAATGATGTTAATCGGGTCTTGATTCGCTTGACGCTGCTG | 2.21 | 2.18
CCGATTAACATCAACCCTCCCCCTGATGTTAATCGGGTCTTGATTCGCTTGACGCTGCTG | 3.85 | 3.3
CCGATTAACATCAGGGACACCCCTGATGTTAATCGGGTCTTGATTCGCTTGACGCTGCTG | 3.24 | 4.03
CCGATTAACATCAGCACCCCCCCTGATGTTAATCGGGTCTTGATTCGCTTGACGCTGCTG | 3.4 | 4.3
CCGATTAACATCACCCATCCCCCTGATGTTAATCGGGTCTTGATTCGCTTGACGCTGCTG | 4.96 | 4.2

Sequence | binding signal [1] [z-score] | binding signal [2] [z-score]
CCGATTAACATCAAATTCCCAAATGATGTTAATCGGGTCTTGATTCGCTTGACGCTGCTG | 3.82 | 3.01
CCGATTAACATCAAAATTCCCATTGATGTTAATCGGGTCTTGATTCGCTTGACGCTGCTG | 5.71 | 4.55
CCGATTAACATCAAGGAATTTCCTGATGTTAATCGGGTCTTGATTCGCTTGACGCTGCTG | 1.22 | 1.48
CCGATTAACATCACCAAAATCCCTGATGTTAATCGGGTCTTGATTCGCTTGACGCTGCTG | 2.71 | 2.9
CCGATTAACATCAGTAACTCCCTTGATGTTAATCGGGTCTTGATTCGCTTGACGCTGCTG | 2.17 | 2.5
CCGATTAACATCAGGGGTTTAACTGATGTTAATCGGGTCTTGATTCGCTTGACGCTGCTG | 1.69 | 3.05
CCGATTAACATCAGATGTCCCCCTGATGTTAATCGGGTCTTGATTCGCTTGACGCTGCTG | 4.47 | 3.96
CCGATTAACATCACACACCCCCCTGATGTTAATCGGGTCTTGATTCGCTTGACGCTGCTG | 3.65 | 3.63
CCGATTAACATCAGGGGCAACCCTGATGTTAATCGGGTCTTGATTCGCTTGACGCTGCTG | 1.9 | 3.13
CCGATTAACATCACGTTCCCCCCTGATGTTAATCGGGTCTTGATTCGCTTGACGCTGCTG | 5.78 | 5.15
CCGATTAACATCAGGAGTTTACCTGATGTTAATCGGGTCTTGATTCGCTTGACGCTGCTG | 2.03 | 1.4
CCGATTAACATCAGGGGAGTATATGATGTTAATCGGGTCTTGATTCGCTTGACGCTGCTG | 4.21 | 3.33
CCGATTAACATCAGGTCGGGAAATGATGTTAATCGGGTCTTGATTCGCTTGACGCTGCTG | 2.31 | 1.27
CCGATTAACATCAAAAATTCCGGTGATGTTAATCGGGTCTTGATTCGCTTGACGCTGCTG | 1.4 | 3.12
CCGATTAACATCAGGAATATACCTGATGTTAATCGGGTCTTGATTCGCTTGACGCTGCTG | 1.48 | 1.06
CCGATTAACATCACCGATTTCCCTGATGTTAATCGGGTCTTGATTCGCTTGACGCTGCTG | 5.28 | 3.65
